{"source": "the supplement of paper PMC3334620", "note": "In all, about 33,000 sequences were measured (“E-score (-0.5 to 0.5)”: median about -0.04, highest 2% from about 0.36 on). The entries come from a sample that favours the highest values as a whole."}
{"molecular_target": "T1, Hmlalpha2 (UniProt P0CY09)", "T1 sequence": "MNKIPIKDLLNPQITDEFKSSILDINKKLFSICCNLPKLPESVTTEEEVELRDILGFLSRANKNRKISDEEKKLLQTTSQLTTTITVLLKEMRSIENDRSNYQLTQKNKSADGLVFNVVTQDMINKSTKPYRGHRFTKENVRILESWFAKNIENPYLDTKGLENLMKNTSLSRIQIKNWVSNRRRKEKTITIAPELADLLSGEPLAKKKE", "assay": "PBM E-score (8-mer binding enrichment) (E-score (-0.5 to 0.5)); higher = stronger / more preferred TF binding", "settings": "protein concentration: 200 nM; construct: GST-full length", "procedure": "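Universal 'all 10-mer' protein binding microarrays (Agilent AMADID 015681) probed with GST-tagged S. cerevisiae TFs (full-length or DBD) made by in vitro transcription/translation (PURExpress), about 100-200 nM. Bound TF was detected with fluorescent anti-GST. Each ungapped 8-mer (which stands for itself and its reverse complement) is scored by the PBM enrichment score (E-score), a modified Wilcoxon-Mann-Whitney statistic from -0.5 to +0.5, computed with the Universal PBM Analysis Suite. Scale: above 0.35 generally sequence-specific binding.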"}
{"sequence": "ACGCGCGT", "PBM E-score": 0.343}
{"sequence": "ATGAGTCG", "PBM E-score": -0.0768}
{"sequence": "AGTTTACA", "PBM E-score": 0.405}
{"sequence": "AGTACATA", "PBM E-score": 0.401}
{"sequence": "ACCACCGT", "PBM E-score": -0.0982}
{"sequence": "AAGTGCCG", "PBM E-score": 0.00934}
{"sequence": "GACACGTC", "PBM E-score": 0.2}
{"sequence": "GCAAAACA", "PBM E-score": 0.135}
{"sequence": "ATCGCTGC", "PBM E-score": -0.136}
{"sequence": "CTATTAGA", "PBM E-score": -0.0387}
{"sequence": "GTCAACAC", "PBM E-score": 0.358}
{"sequence": "GGGATGTA", "PBM E-score": 0.328}
{"sequence": "ACACGGCT", "PBM E-score": 0.32}
{"sequence": "GGTGTGCA", "PBM E-score": -0.155}
{"sequence": "GTTATGAA", "PBM E-score": 0.186}
{"sequence": "TTCACGAA", "PBM E-score": 0.019}
{"sequence": "CTGTATTC", "PBM E-score": 0.255}
{"sequence": "ACGTTAAG", "PBM E-score": 0.255}
{"sequence": "GACTCTGC", "PBM E-score": -0.314}
{"sequence": "GACATGGC", "PBM E-score": 0.224}
{"sequence": "ATCCTAAT", "PBM E-score": -0.0163}
{"sequence": "CAACATGG", "PBM E-score": 0.403}
{"sequence": "AAATTACT", "PBM E-score": 0.209}
{"sequence": "CAATATTA", "PBM E-score": 0.213}
{"sequence": "CGCGTGTC", "PBM E-score": 0.262}
{"sequence": "GATTTACC", "PBM E-score": 0.18}
{"sequence": "GGTTGAAA", "PBM E-score": -0.0197}
{"sequence": "GGACTAGA", "PBM E-score": -0.227}
{"sequence": "CCCTAGAG", "PBM E-score": -0.232}
{"sequence": "GCCAATCC", "PBM E-score": -0.151}
{"sequence": "ATGTGAAT", "PBM E-score": 0.297}
{"sequence": "AGACATGG", "PBM E-score": 0.21}
{"sequence": "CACATTGA", "PBM E-score": 0.097}
{"sequence": "ATTATGTC", "PBM E-score": 0.164}
{"sequence": "ACATAGCA", "PBM E-score": 0.392}
{"sequence": "ATAATACC", "PBM E-score": 0.0152}
{"sequence": "ACGTACAA", "PBM E-score": 0.273}
{"sequence": "ACATAACC", "PBM E-score": 0.222}
{"sequence": "GGATGTAA", "PBM E-score": 0.397}
{"sequence": "AAGTAAGA", "PBM E-score": 0.0354}
{"sequence": "AGACATAA", "PBM E-score": 0.143}
{"sequence": "CGAAAGAA", "PBM E-score": -0.0556}
{"sequence": "CTCACACA", "PBM E-score": 0.114}
{"sequence": "GGATGTCA", "PBM E-score": 0.133}
{"sequence": "ATTTACCC", "PBM E-score": 0.0345}
{"sequence": "ACGTTAAT", "PBM E-score": 0.304}
{"sequence": "GGTACATA", "PBM E-score": 0.141}
{"sequence": "ATGTAACG", "PBM E-score": 0.362}
{"sequence": "ATGTGTTA", "PBM E-score": 0.429}
{"sequence": "CGTTTTTA", "PBM E-score": 0.253}
{"sequence": "AATTTACC", "PBM E-score": 0.12}
{"sequence": "CACACATA", "PBM E-score": 0.214}
{"sequence": "ATGAGGCC", "PBM E-score": -0.277}
{"sequence": "AACATGAT", "PBM E-score": 0.439}
{"sequence": "CAAGGTCA", "PBM E-score": -0.102}
{"sequence": "CACGCGGA", "PBM E-score": 0.109}
{"sequence": "ACGTTAAA", "PBM E-score": 0.362}
{"sequence": "ACCATGTC", "PBM E-score": 0.296}
{"sequence": "AACACGCC", "PBM E-score": 0.359}
{"sequence": "AATATGCT", "PBM E-score": 0.0361}
{"sequence": "AACACGTG", "PBM E-score": 0.348}
{"sequence": "ACTGTAAA", "PBM E-score": 0.222}
{"sequence": "GAGGTTAC", "PBM E-score": 0.0883}
{"sequence": "ACCATGTA", "PBM E-score": 0.467}
{"sequence": "AACACACA", "PBM E-score": 0.391}
{"sequence": "AGAACTAA", "PBM E-score": 0.189}
{"sequence": "GTGTAGTA", "PBM E-score": 0.323}
{"sequence": "AGGTTGGG", "PBM E-score": -0.0364}
{"sequence": "ATGTATAA", "PBM E-score": 0.395}
{"sequence": "ACGTAAGA", "PBM E-score": 0.29}
{"sequence": "AAAGCGAG", "PBM E-score": 0.107}
{"sequence": "GAATACAA", "PBM E-score": 0.352}
{"sequence": "TGTTTTAA", "PBM E-score": 0.382}
{"sequence": "GGAATAGA", "PBM E-score": -0.0449}
{"sequence": "AGTAACTA", "PBM E-score": 0.213}
{"sequence": "ACCTATGC", "PBM E-score": -0.0222}
{"sequence": "ATACATAT", "PBM E-score": 0.393}
{"sequence": "GATTACCA", "PBM E-score": 0.087}
{"sequence": "ACTGTGTG", "PBM E-score": 0.128}
{"sequence": "TGTAGGAA", "PBM E-score": 0.226}
{"sequence": "GGCGTGCA", "PBM E-score": -0.128}
{"sequence": "CTTATAGA", "PBM E-score": -0.154}
{"sequence": "ATGTTTAG", "PBM E-score": 0.33}
{"sequence": "ATGTAAGA", "PBM E-score": 0.433}
{"sequence": "CACTTACA", "PBM E-score": 0.281}
{"sequence": "GTATAACA", "PBM E-score": 0.378}
{"sequence": "ATCAACCC", "PBM E-score": 0.144}
{"sequence": "CTCCTAAG", "PBM E-score": -0.115}
{"sequence": "CCTTAACA", "PBM E-score": 0.291}
{"sequence": "ATTAACGC", "PBM E-score": 0.372}
{"sequence": "CTCTACAA", "PBM E-score": 0.277}
{"sequence": "CAACACTA", "PBM E-score": 0.169}
{"sequence": "CTCTACAG", "PBM E-score": 0.0676}
{"sequence": "GCGTAAAC", "PBM E-score": 0.404}
{"sequence": "ACACAACC", "PBM E-score": 0.305}
{"sequence": "GTACAGAC", "PBM E-score": 0.17}
{"sequence": "ATTATAGA", "PBM E-score": 0.0519}
{"sequence": "ACTCCCAC", "PBM E-score": -0.352}
{"sequence": "CCACGCTC", "PBM E-score": -0.335}
{"sequence": "CCTCTTCG", "PBM E-score": -0.127}
{"sequence": "CCGGTGCC", "PBM E-score": -0.378}
{"sequence": "AATCGTGA", "PBM E-score": -0.00694}
{"sequence": "CCCATTCG", "PBM E-score": -0.0725}
{"sequence": "TAAACATA", "PBM E-score": 0.416}
{"sequence": "AGATTACT", "PBM E-score": 0.141}
{"sequence": "ATGTATTA", "PBM E-score": 0.428}
{"sequence": "CATAACAG", "PBM E-score": 0.174}
{"sequence": "AAAGAATC", "PBM E-score": -0.124}
{"sequence": "AATACACC", "PBM E-score": 0.307}
{"sequence": "ACGATTTA", "PBM E-score": 0.244}
